# Results as given in the supplement of paper PMC10037445.
# ± gives the standard deviation of the averaged measurements. In all, about 2,900 compounds were measured (“NF-kB SEAP reporter activity, fold change vs agonist alone”: median about 0.99, highest 2% from about 2.6 on). The full list was thinned out, with the highest values kept by preference.
# Key:
# [1] = tested on: RAW-Dual; assay: NF-kB SEAP reporter activity, fold change vs agonist alone; cytotoxicity flag (confluency mask): cytotoxic (confluency <70% of control); higher = enhanced NF-kB activity
# Outline: (§1)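 Library stock was pin-tooled at 50 nL into 384-well plates of RAW-Dual macrophages (50,000 cells/well, DMEM), followed 1 h later by a PRR agonist, and the cells were kept at 37 °C, 5% CO2. Supernatant collected after 20 hours was read for IRF by QuantiLuc luminescence and for NF-κB by QuantiBlue absorbance at 620 nm. Reporter activity is fold change over agonist-alone wells, and a well counted as cytotoxic when its IncuCyte confluency was below 70% of agonist controls in both mask sets.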
# [2] = tested on: RAW-Dual; assay: NF-kB SEAP reporter activity, fold change vs agonist alone; higher = enhanced NF-kB activity
# Outline: as §1
# [3] = tested on: RAW-Dual; assay: NF-kB SEAP reporter activity, fold change vs agonist alone; cytotoxicity flag (confluency mask): not cytotoxic; higher = enhanced NF-kB activity
# Outline: as §1
# [4] = agonist: ODN 1826 (TLR9) 0.5 ug/mL
# [5] = agonist: Pam2CSK4 (TLR2/6) 0.1 ug/mL
# [6] = agonist: Pam3CSK4 (TLR2/1) 0.1 ug/mL
# [7] = library stock concentration (final ~1000-fold dilution): 10 mM, cytotoxicity flag (confluency mask): not cytotoxic, agonist: Imiquimod (TLR7) […]
# [8] = library stock concentration (final ~1000-fold dilution): 10 mM, cytotoxicity flag (confluency mask): not cytotoxic, agonist: MPLA (TLR4) […]
# [9] = library stock concentration (final ~1000-fold dilution): 10 mM, cytotoxicity flag (confluency mask): cytotoxic (confluency <70% of control), agonist: Imiquimod (TLR7) […]
# [10] = library stock concentration (final ~1000-fold dilution): 10 mM, cytotoxicity flag (confluency mask): cytotoxic (confluency <70% of control), agonist: MPLA (TLR4) […]
compound,measurement,setting,value
C=CC(=O)Nc1cc(Nc2nccc(-c3cn(C)c4ccccc34)n2)c(OC)cc1N(C)CCN(C)C.CS(=O)(=O)O (library stock concentration (final ~1000-fold dilution): 10 mM),NF-kB SEAP reporter activity,[1]; agonist: LPS (TLR4) 0.1 ug/mL,2.39
same,NF-kB SEAP reporter activity,[1]; [4],0.214
same,NF-kB SEAP reporter activity,[1]; [5],1.28
same,NF-kB SEAP reporter activity,[1]; [6],0.898
O=[N+]([O-])c1ccc(Nc2ccccc2-c2ccccc2)c2nonc12,NF-kB SEAP reporter activity,[2]; [7],0.973
same,NF-kB SEAP reporter activity,[2]; [8],1.33
O=[N+]([O-])c1ccc(Nc2ccccc2-c2ccccc2)c2nonc12 (library stock concentration (final ~1000-fold dilution): 10 mM),NF-kB SEAP reporter activity,[3]; agonist: LPS (TLR4) 0.1 ug/mL,2.02
same,NF-kB SEAP reporter activity,[3]; [4],1.02
same,NF-kB SEAP reporter activity,[3]; [5],0.555
same,NF-kB SEAP reporter activity,[3]; [6],0.754
CC(C)(C)C(=O)N1N=CCC1c1ccccc1 (stereo not given),NF-kB SEAP reporter activity,[2]; [7],0.871 ± 0.094
same,NF-kB SEAP reporter activity,[2]; [8],1.025 ± 0.0035
CC(C)(C)C(=O)N1N=CCC1c1ccccc1 (stereo not given) (library stock concentration (final ~1000-fold dilution): 10 mM),NF-kB SEAP reporter activity,[3]; agonist: LPS (TLR4) 0.1 ug/mL,1.02 ± 0.095
same,NF-kB SEAP reporter activity,[3]; [4],0.9171 ± 0.0045
same,NF-kB SEAP reporter activity,[3]; [5],0.983 ± 0.09
same,NF-kB SEAP reporter activity,[3]; [6],1.3 ± 0.015
O=C(C=Cn1cnc(-c2cc(C(F)(F)F)cc(C(F)(F)F)c2)n1)NNc1cnccn1,NF-kB SEAP reporter activity,[2]; [7],1.41
same,NF-kB SEAP reporter activity,[2]; [8],0.523
O=C(C=Cn1cnc(-c2cc(C(F)(F)F)cc(C(F)(F)F)c2)n1)NNc1cnccn1 (library stock concentration (final ~1000-fold dilution): 10 mM),NF-kB SEAP reporter activity,[3]; agonist: LPS (TLR4) 0.1 ug/mL,0.255
same,NF-kB SEAP reporter activity,[3]; [4],0.841
same,NF-kB SEAP reporter activity,[3]; [5],0.42
same,NF-kB SEAP reporter activity,[3]; [6],0.428
Cc1ccc(NC(=O)c2ccc(CN3CCC(N(C)C)C3)c(C(F)(F)F)c2)cc1Nc1nccc(-c2cncnc2)n1 (stereo not given),NF-kB SEAP reporter activity,[2]; [9],2.42
same,NF-kB SEAP reporter activity,[2]; [10],1.36
Cc1ccc(NC(=O)c2ccc(CN3CCC(N(C)C)C3)c(C(F)(F)F)c2)cc1Nc1nccc(-c2cncnc2)n1 (stereo not given) (library stock concentration (final ~1000-fold dilution): 10 mM),NF-kB SEAP reporter activity,[1]; agonist: LPS (TLR4) 0.1 ug/mL,0.247
same,NF-kB SEAP reporter activity,[1]; [4],0.833
same,NF-kB SEAP reporter activity,[1]; [5],1.4
same,NF-kB SEAP reporter activity,[1]; [6],1.16
Cc1nc(NC(=O)N2CCCC2C(N)=O)sc1-c1ccnc(C(C)(C)C(F)(F)F)c1 (stereo not given) (library stock concentration (final ~1000-fold dilution): 10 mM),NF-kB SEAP reporter activity,[3]; agonist: LPS (TLR4) 0.1 ug/mL,1.65
same,NF-kB SEAP reporter activity,[3]; [4],1.78
same,NF-kB SEAP reporter activity,[3]; [5],1.43
same,NF-kB SEAP reporter activity,[3]; [6],1.09
Cc1nc(NC(=O)N2CCCC2C(N)=O)sc1-c1ccnc(C(C)(C)C(F)(F)F)c1 (stereo not given),NF-kB SEAP reporter activity,[2]; [7],1.35
same,NF-kB SEAP reporter activity,[2]; [8],1.13
C=CC(=O)N1CCN(CCCn2c(=O)c(-c3c(Cl)c(OC)cc(OC)c3Cl)cc3cnc(NC)nc32)CC1,NF-kB SEAP reporter activity,[2]; [7],0.952
same,NF-kB SEAP reporter activity,[2]; [8],1.23
C=CC(=O)Nc1cccc(C)c1Nc1ncc2cc(-c3c(Cl)c(OC)cc(OC)c3Cl)ccc2n1 (library stock concentration (final ~1000-fold dilution): 2 mM),NF-kB SEAP reporter activity,[3]; agonist: LPS (TLR4) 0.1 ug/mL,1.04
same,NF-kB SEAP reporter activity,[3]; [4],1.08
same,NF-kB SEAP reporter activity,[3]; [5],0.531
same,NF-kB SEAP reporter activity,[3]; [6],0.89
C=CC(=O)N1CCN(CCCn2c(=O)c(-c3c(Cl)c(OC)cc(OC)c3Cl)cc3cnc(NC)nc32)CC1 (library stock concentration (final ~1000-fold dilution): 10 mM),NF-kB SEAP reporter activity,[3]; agonist: LPS (TLR4) 0.1 ug/mL,3.2
same,NF-kB SEAP reporter activity,[3]; [4],1.05
same,NF-kB SEAP reporter activity,[3]; [5],0.933
same,NF-kB SEAP reporter activity,[3]; [6],1.15
C=CC(=O)Nc1cccc(C)c1Nc1ncc2cc(-c3c(Cl)c(OC)cc(OC)c3Cl)ccc2n1,NF-kB SEAP reporter activity,"[2]; library stock concentration (final ~1000-fold dilution): 2 mM, cytotoxicity flag (confluency mask): not cytotoxic, agonist: Imiquimod (TLR7) […]",1.08
same,NF-kB SEAP reporter activity,"[2]; library stock concentration (final ~1000-fold dilution): 2 mM, cytotoxicity flag (confluency mask): not cytotoxic, agonist: MPLA (TLR4) […]",1.2
C=CC(=O)NC1CCOCC1Nc1ncc2cc(-c3c(Cl)c(OC)cc(OC)c3Cl)ccc2n1 (stereo not given) (library stock concentration (final ~1000-fold dilution): 10 mM),NF-kB SEAP reporter activity,[3]; agonist: LPS (TLR4) 0.1 ug/mL,0.691
same,NF-kB SEAP reporter activity,[3]; [4],0.827
same,NF-kB SEAP reporter activity,[3]; [5],0.34
same,NF-kB SEAP reporter activity,[3]; [6],0.478
C=CC(=O)NC1CCOCC1Nc1ncc2cc(-c3c(Cl)c(OC)cc(OC)c3Cl)ccc2n1 (stereo not given),NF-kB SEAP reporter activity,[2]; [7],0.68
same,NF-kB SEAP reporter activity,[2]; [8],0.869
CC(C)(C)NC(=O)C1CCC2C3CCC4NC(=O)C=CC4(C)C3CCC12C (stereo not given),NF-kB SEAP reporter activity,[2]; [7],0.218
same,NF-kB SEAP reporter activity,[2]; [8],1.07
CC(C)(C)NC(=O)C1CCC2C3CCC4NC(=O)C=CC4(C)C3CCC12C (stereo not given) (library stock concentration (final ~1000-fold dilution): 10 mM),NF-kB SEAP reporter activity,[3]; agonist: LPS (TLR4) 0.1 ug/mL,0.988
same,NF-kB SEAP reporter activity,[3]; [4],0.946
same,NF-kB SEAP reporter activity,[3]; [5],0.943
same,NF-kB SEAP reporter activity,[3]; [6],0.998
COc1ccc(-c2oc3c(CC=C(C)C)c(O)cc(O)c3c(=O)c2OC2OC(C)C(O)C(O)C2O)cc1 (stereo not given) (library stock concentration (final ~1000-fold dilution): 10 mM),NF-kB SEAP reporter activity,[1]; agonist: LPS (TLR4) 0.1 ug/mL,2.22
same,NF-kB SEAP reporter activity,[1]; [4],0.553
same,NF-kB SEAP reporter activity,[1]; [5],0.251
same,NF-kB SEAP reporter activity,[1]; [6],0.457
COc1ccc(-c2oc3c(CC=C(C)C)c(O)cc(O)c3c(=O)c2OC2OC(C)C(O)C(O)C2O)cc1 (stereo not given),NF-kB SEAP reporter activity,[2]; [9],1.82
same,NF-kB SEAP reporter activity,[2]; [10],1.45
CSC1(C(=O)Nc2ccc3[nH]nc(-c4ccc(OC(C)C)nc4)c3c2)CCN(CC(=O)N2CC=C(c3ccc(-c4ncn(C)n4)cc3)CC2)C1 (stereo not given),NF-kB SEAP reporter activity,[2]; [7],0.202
same,NF-kB SEAP reporter activity,[2]; [8],0.321
CSC1(C(=O)Nc2ccc3[nH]nc(-c4ccc(OC(C)C)nc4)c3c2)CCN(CC(=O)N2CC=C(c3ccc(-c4ncn(C)n4)cc3)CC2)C1 (stereo not given) (library stock concentration (final ~1000-fold dilution): 10 mM),NF-kB SEAP reporter activity,[3]; agonist: LPS (TLR4) 0.1 ug/mL,0.407
same,NF-kB SEAP reporter activity,[3]; [4],0.343
same,NF-kB SEAP reporter activity,[3]; [5],0.0837
same,NF-kB SEAP reporter activity,[3]; [6],0.136
